Hit rate of the full screen: of about 320,000 compounds, about 2,100 (0.66%) were called active. Roughly 53% stayed inconclusive and do not appear here. Calls come from the whole dose curve; as a rule, active = well fitted inhibition curve with a large enough effect in the signal ratio, with a control signal flat (not every such curve was filed as active); inconclusive = small, poorly fitted or top-dose-only effect, or effect the other way, or a change in a side signal; inactive = flat fitted curve, though single readings scatter; the % refers to the signal ratio. Many of the other results were omitted from the sample, so actives are more common in it than they were.
assay: qHTS Assay for Lipid Storage Modulators in Drosophila S3 Cells; conditions: BODIPY lipid droplet fluorescence, 18-24 h, cells fed with added oleic acid; cell number change: measured here: cell count max response; series mostly up to 46.1 µM;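 for cell number change: cells counted by Cell Tracker Red CMTPX staining in the red channel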; for lipid storage change, negative = inhibition: % is set by controls: 0 for no effect and ±100 for the full control effect
Method in brief: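 Drosophila S3 cells loaded with oleic acid (400 uM, as added) and compounds at several concentrations; lipid droplets imaged by 488-nm laser-scanning cytometry, 500–530 nm intensity and object ratio to cell channel. Percent activity normalized to 20 uM Triacsin C.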
Potency is the fitted concentration of half-maximal effect.

SMILES	Potency	cell number change [%]	outcome	lipid storage change, negative = inhibition
CCCc1nnc(NC(=O)CS(=O)(=O)c2ccccc2)s1	inactive	-20	–	–
CCCCc1c(O)nc(SCC(=O)Nc2cccc3ccccc23)n(-c2ccccc2OC)c1=O	20.6 µM (active)	14.5	–	–
O=C(Nc1ccc(Cl)c([N+](=O)[O-])c1)c1ccc2c(c1)OCCO2	inactive	0.135	–	–
O=C(O)CN1C(=O)NC2(CCCc3ccccc32)C1=O (stereo not drawn)	inactive	8.55	–	–
CC(C)(C)c1ccc(/C=C/C(=O)N2CCOCC2)cc1	inactive	-2.69	–	–
CCCC(O)(CCC)C(=O)NN(C(=O)CCl)c1cccc(C)c1	20.6 µM (active)	-4.84	–	–
CN(CCOc1ccccc1Cl)Cc1ccccc1	23.1 µM (active)	-8.5	–	–
Cc1nc(C)c(C(=O)OCC(=O)NCCc2ccc(S(N)(=O)=O)cc2)s1	inactive	5.35	–	–
CCOC(=O)C1CCCN(C2CC(=O)N(c3ccc(C(C)C)cc3)C2=O)C1 (stereo not drawn)	inactive	15.9	–	–
c1ccc(CCNc2nc3ccccc3n3nnnc23)cc1	inactive	-15.6	–	–
COc1ccc(NC(=O)COC(=O)C2CC(=O)N(Cc3ccc(C)cc3)C2)cc1 (stereo not drawn)	2.06 µM (active)	-4.17	–	–
Cc1ccc(C(=O)C2=C(O)C(=O)N(Cc3cccnc3)C2c2ccc(Cl)cc2)o1 (stereo not drawn)	inactive	10.8	–	–
CCOC(=O)c1c(NC(=O)COC(=O)c2cc(OC)c(OC)cc2[N+](=O)[O-])sc(C)c1CC	inactive	-0.918	–	–
COc1ccc(-c2nc(CS(=O)CC(=O)NC3CCCCCC3)c(C)o2)cc1 (stereo not drawn)	inactive	–	–	–
O=C(CN(C(=O)CCC(=O)Nc1nccs1)c1ccc2c(c1)OCO2)NCC1CCCO1 (stereo not drawn)	inactive	2.62	–	–
O=C(N/C(=C\c1ccccc1)C(=O)N1CCCCC1)c1ccc(Br)o1	–	0.343	inactive [at 0.369 µM]	–
CCc1cc(C(=O)N2CCCC(CCC(=O)N3CCN(c4ccccn4)CC3)C2)no1 (stereo not drawn)	inactive	-4.75	–	–
Cc1cccc(-n2cc(CN3CCCN(C=O)CC3)c(-c3cccc(F)c3)n2)c1	inactive	-4.39	–	–
COC(=O)C1Cc2c([nH]c3ccccc23)CN1C(C)=O (stereo not drawn)	inactive	2.42	–	–
COc1ccc(/C=c2/sc3n(c2=O)C(c2ccccc2OC)C2=C(N=3)c3ccccc3CC2)cc1O (stereo not drawn)	inactive	-22.9	–	–
Cc1cc(C(F)(F)F)nn1CC(=O)NCc1cccs1	inactive	3.66	–	–
CCNC(=S)NCc1ccc2[nH]c(C)cc2c1	inactive	15.9	–	–
COc1ccc(/C(O)=C2/C(=O)C(=O)N(CCN(C)C)C2c2ccccc2)cc1Cl (stereo not drawn)	inactive	-4.09	–	–
CC(=O)c1c(C)[nH]c2ccccc2c1=O	inactive	-9.21	–	–

SMILES	Potency	cell number change [%]	outcome	lipid storage change, negative = inhibition
Cc1cc(-n2nc(C)cc2C)n2nc(C)c(-c3ccc(Cl)cc3)c2n1	inactive	1.87	–	–
O=C(N/N=C/c1ccco1)c1cc(-c2ccccc2)nc2ccccc12	29.1 µM (active)	-7.31	–	–
O=C(COC(=O)/C=C/c1cccc(F)c1)Nc1ncccn1	inactive	-0.367	–	–
CCOCCc1nnc(NC(=O)CCS(=O)(=O)c2ccccc2)s1	inactive	-12	–	–
O=C(C1=C(O)C(=O)N(c2ncccn2)C1c1ccc(Cl)cc1)c1ccco1 (stereo not drawn)	inactive	8.73	–	–
COc1cnc(-c2ccccc2)nc1Sc1ccccc1	inactive	14.5	–	–
CNC(=O)/C(C#N)=C\c1ccc(CNS(=O)(=O)c2ccc(Cl)cc2)o1	inactive	-11.3	–	–
Cc1ccc(N(C(=O)CCCC(=O)Nc2ccccn2)C(C(=O)NC2CCCC2)c2ccc(O)cc2)cc1C (stereo not drawn)	inactive	-6.35	–	–
O=C(Nc1ccccc1O)c1nc(Cl)ccc1Cl	inactive	9.99	–	–
O=C(CSc1nc(-c2ccc(F)cc2)nc2c1Cc1ccccc1O2)Nc1ccc(C(=O)O)cc1	inactive	-7.56	–	–
Cc1ccc(/C=C/C(=O)Nc2sc(C)c(C)c2C(=O)OC(C)C)o1	inactive	0.157	–	–
Cc1cc(C)cc(N(CCC(=O)Nc2nnc(C)s2)S(=O)(=O)c2ccc(Cl)cc2)c1	inactive	-5.03	–	–
CCCCC1C2C(=O)N(c3ccc(C)cc3)C(=O)C2ON1c1ccccc1 (stereo not drawn)	inactive	7.09	–	–
COc1ccc(C(=O)N(Cc2ccco2)Cc2cccs2)c(O)c1	inactive	11	–	–
O=S(=O)(Nc1nnc(C2CCCCC2)s1)c1ccc(F)cc1	inactive	-12.8	–	–
Cn1cnc2cc(OC(=O)c3ccccc3)ccc21	inactive	19.2	–	–
CC1(c2ccc(OCC#N)cc2)C=C(c2ccc(OCC#N)cc2)n2nc(C(F)(F)F)nc2N1 (stereo not drawn)	inactive	-2.27	–	–
CC(C)(C)NC(=O)C(c1ccc(F)cc1)N(Cc1ccco1)C(=O)c1csnn1 (stereo not drawn)	inactive	-0.0921	–	–
O=C(c1ccc(CS(=O)c2ccccc2Cl)o1)N1CCCCCC1 (stereo not drawn)	inactive	-21.2	–	–
CCn1c(SCC(=O)Nc2cccc(S(=O)(=O)N(C)c3ccccc3)c2)nnc1C1CC1	inactive	0.735	–	–
O=C(O)c1ccc2nc(-c3ccccc3)c(-c3ccccc3)nc2c1	inactive	-2.52	–	–
CCOC(=O)c1sc(Nc2cccc(C)c2C)nc1C	inactive	–	–	–
O=C(CNc1cccc(S(=O)(=O)N2CCOCC2)c1)Nc1ccccc1F	inactive	4.62	–	–
CS(=O)(=O)c1ccc(N2CCOCC2)c(S(C)(=O)=O)c1	inactive	4.86	–	–

SMILES	Potency	cell number change [%]	outcome	lipid storage change, negative = inhibition
Cc1cc(/C=C2\SC(=S)N(Cc3ccco3)C2=O)c(C)n1-c1cccnc1	23.1 µM (active)	–	–	–
Cc1ccc(Cl)cc1NC(=S)N(CCN(C)C)C(C)c1ccccn1 (stereo not drawn)	inactive	25.6	–	–
CCc1cc2c(-c3ccccc3)cc(=O)oc2cc1OCC(C)=O	0.651 µM (active)	-1.82	–	–
Oc1ccccc1N1CCN(c2ncnc3scc(-c4ccccc4)c23)CC1	0.92 µM (active)	-12.6	–	–
CCOc1ccc2nc(N3C(=O)/C(=C/c4ccc(Cl)cc4)NC3=S)sc2c1	inactive	13.8	–	–
O=C(Nc1c2c(nn1-c1ccccc1)CS(=O)C2)c1ccco1 (stereo not drawn)	inactive	-4.99	–	–
Cc1ccc(/C=N/NC(=O)c2csc3c2CCCC3)cc1	16.4 µM (active)	-23.6	–	–
COc1ccc(OC)c(NC(=O)c2cc(-c3ccc(C)cc3O)n[nH]2)c1	inactive	2.51	–	–
Cc1cccc(-n2ncc3c2CCCC3NC(=O)CCN2CCCCO2)c1C (stereo not drawn)	inactive	-4.74	–	–
COc1ccc(C(=O)Oc2cc(/C=N/NS(=O)(=O)c3ccccc3)ccc2OC)cc1	inactive	-2.45	–	–
O=[N+]([O-])c1cc(C(F)(F)F)ccc1N1CCC(O)CC1	inactive	9.29	–	–
Cc1c(C(=O)N2CCCCCC2)c(S(=O)(=O)Nc2cccc(F)c2)c(C)n1C	inactive	–	–	–
O=C(Nc1cccc(-n2cnnn2)c1)c1ccoc1COc1ccc(Cl)cc1	29.1 µM (active)	-18.1	–	–
O=C(CSc1ccc(F)cc1)N1CCOCC1	inactive	7.13	–	–
O=C(CN1C(=O)S/C(=C\c2ccccc2)C1=O)NC1CCS(=O)(=O)C1 (stereo not drawn)	20.6 µM (active)	–	–	–
COc1ccccc1NC(=O)COC(=O)CCn1c(C)csc1=O	–	-23.2	–	22.3% [at 0.0737 µM] (inactive)
O=C(NCCN1CCN(C(=O)c2ccc([N+](=O)[O-])cc2)CC1)C(=O)NCc1ccccc1	inactive	-7.25	–	–
CCOC(=O)[C@H]1[C@H]2COc3ccc(C)cc3[C@@H]2N2C(=O)c3cc(F)ccc3NC(=O)[C@@]12C	inactive	-22.1	–	–
Cc1ccc(S(=O)(=O)N(C)C)cc1NC(=O)c1cncc(Br)c1	8.2 µM (active)	-18	–	–
CC(C)CNC(=O)NC(=O)CSc1nc2ccccc2n1CC(C)C	inactive	–	–	–
CC(=O)NC12CC3CC(C1)CC(C(=O)Nc1nc4ccc(F)cc4s1)(C3)C2	inactive	-27.9	–	–
O=C(Nc1cccc2ncccc12)c1ccc([N+](=O)[O-])o1	16.4 µM (active)	26.1	–	–
O=C(CN1C(=O)CCS(=O)(=O)c2ccccc21)NCc1ccc2c(c1)OCO2	inactive	-18.6	–	–
N#Cc1c(-c2ccc3c(c2)OCO3)cc[nH]c1=O	inactive	17.2	–	–

SMILES	Potency	cell number change [%]	outcome	lipid storage change, negative = inhibition
COc1cc(/C=C(/C(=O)c2cccs2)c2nc3ccccc3[nH]2)ccc1O	inactive	-19	–	–
O=S(=O)(c1ccccc1)N1N=C(c2ccc(Br)cc2)CC1c1ccco1 (stereo not drawn)	16.4 µM (active)	13.4	–	–
CCOC(=O)c1c(NC(=O)CSc2nnc(C)s2)sc2c1CCCCC2	inactive	-12.5	–	–
CC(=O)Nc1sc(C)c(C)c1CN1CCN(S(=O)(=O)c2ccccc2)CC1	inactive	–	–	–
COc1ccc(-c2nc(SCC(=O)NC3CCCCC3)n[nH]2)cc1	inactive	-21.7	–	–
Cc1csc(NC(=O)c2cccc(Cn3nc(C)c(Br)c3C)c2)n1	inactive	-7.75	–	–
Cc1cc(Cl)c(S(=O)(=O)NC(C(=O)O)c2ccccc2)cc1OCC(N)=O (stereo not drawn)	inactive	6.34	–	–
CC1CN2C(c3ccc(Cl)cc3)=CSC2=N1 (stereo not drawn)	inactive	15.5	–	–
O=C(COC(=O)COc1ccccc1)NC1CCCC1	inactive	-5.97	–	–
COc1ccc(CCNC(=O)CNC(=O)c2ccccc2Br)cc1OC	inactive	19.2	–	–
COc1ccc(C2CC(c3ccccc3)=NN2C(=O)CSc2ncccn2)cc1 (stereo not drawn)	18.4 µM (active)	-10.6	–	–
Cc1ccccc1NS(=O)(=O)c1ccc(OCC(=O)NCc2ccccn2)cc1	inactive	6.59	–	–
O=C(COC(=O)c1c(Cl)cccc1Cl)NC1CCCCC1	inactive	–	–	–
COCCNCc1ccccc1	18.4 µM (active)	-17.8	–	–
COc1cc2c(C(=O)N(C)c3ccc(F)cc3)cn(C)c(=O)c2cc1OC	inactive	-28.8	–	–
CC(C)NC(=O)C(=O)Nc1cc2c3c(c1)CCC(=O)N3CCC2	11.6 µM (active)	-25.7	–	–
CCOC(=O)N1CCN(c2c(NC3CCN(Cc4ccccc4)CC3)c(=O)c2=O)CC1	inactive	6.86	–	–
CC1CCC(N2CCN(c3ccc([N+](=O)[O-])cc3)CC2)CC1 (stereo not drawn)	inactive	-15.6	–	–
O=S(=O)(Nc1cccc(Cl)c1)c1ccc(-n2cccn2)cc1	inactive	–	–	–
Cn1c(Cn2c(=O)sc3ccccc32)nnc1SCC(N)=O	inactive	4.82	–	–
CC(=O)c1sc2nsc(SCCN3CCCCC3)c2c1N	inactive	1.58	–	–
CC1CCN(C(=O)c2ccccc2NS(=O)(=O)c2ccccc2)CC1	inactive	7.63	–	–
Cc1cc(=O)oc2cc(Oc3ccc([N+](=O)[O-])cc3[N+](=O)[O-])ccc12	20.6 µM (active)	-13.4	–	–
O=C(Nc1ccc(Cl)cc1)Nn1cnnc1	inactive	8.74	–	–

Source: PubChem BioAssay AID2685 (National Center for Advancing Translational Sciences (NCATS), 2010)
